Data reported in PubChem BioAssay (EPA / NIEHS).
Several values for one entry are separate records, joined by “and”; a condition that tells them apart may be missing. Equal values may be shown once. Inconclusive results are not listed. Some compounds were tested as several samples or in several runs, with calls that do not always agree. Activity calls are given as the source filed them. Rule for the calls, unless noted: active = hit-call score of the fitted dose curve at least 0.9, where 1 is the maximum; inconclusive = response in the unintended direction; inactive = score below 0.9.

Molecular target: Estrogen receptor (Homo sapiens) (UniProt P03372)
Experiment: CCTE_Deisenroth_AIME_384WELL_LUC_Active: CCTE's 384-well Estrogen Receptor Transactivation Assay with AIME metabolic competence (ERTA luciferase; metabolism positive), Deisenroth Lab (AID 2284030)
Outline: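 Readout: bioluminescent luciferase induction in VM7Luc4E2 cells 24 hour after receiving medium from a 2 h rat hepatic S9 (induced, alginate microsphere) metabolism step. Concentrations 0.002 - 200 uM; activity scaled to 17beta-estradiol positive control.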

Sequence of Estrogen receptor (Homo sapiens) (P03372 whole entry, looked up): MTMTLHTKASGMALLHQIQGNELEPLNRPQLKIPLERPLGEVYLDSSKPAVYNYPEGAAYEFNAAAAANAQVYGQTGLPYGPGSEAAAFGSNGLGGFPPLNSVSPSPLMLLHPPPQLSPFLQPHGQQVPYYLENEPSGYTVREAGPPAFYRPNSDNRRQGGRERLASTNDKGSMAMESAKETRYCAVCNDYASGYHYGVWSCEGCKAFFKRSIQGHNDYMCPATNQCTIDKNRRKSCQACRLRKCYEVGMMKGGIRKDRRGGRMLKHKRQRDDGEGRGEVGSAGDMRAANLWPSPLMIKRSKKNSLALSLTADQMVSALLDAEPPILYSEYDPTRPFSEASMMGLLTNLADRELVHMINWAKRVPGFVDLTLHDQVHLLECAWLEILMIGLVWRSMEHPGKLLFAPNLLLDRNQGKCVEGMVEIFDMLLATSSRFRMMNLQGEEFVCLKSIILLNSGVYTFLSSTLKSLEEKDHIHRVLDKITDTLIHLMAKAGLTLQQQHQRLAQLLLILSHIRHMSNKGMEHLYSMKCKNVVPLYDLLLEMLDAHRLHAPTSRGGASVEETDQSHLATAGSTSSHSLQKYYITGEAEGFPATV

**Q.** Which outcome does the source give for N#C[C@@H]1CC(F)(F)CN1C(=O)CNC1CC2CCC(C1)N2c1ncccn1 (stereo not given in full) here?
**A.** inactive

**Q.** With O=C(O)c1ccccc1C(c1ccc(O)cc1)c1ccc(O)cc1 as the compound, how does the AC50 read?
**A.** 123 µM (active)

**Q.** For CCCCCCCCC(=O)O, which outcome is on record?
**A.** inactive

**Q.** For Cc1ccc(S(=O)(=O)O)c(C)c1, which outcome is on record?
**A.** inactive

**Q.** Which outcome does the source give for OCCC(F)(F)C(F)(F)C(F)(F)C(F)(F)C(F)(F)C(F)(F)C(F)(F)C(F)(F)F here?
**A.** inactive

**Q.** For OC1CCCCC1, which outcome is on record?
**A.** inactive

**Q.** Which outcome does the source give for CCCCCCC(=O)O here?
**A.** inactive

**Q.** For CCCCOCCO, which outcome is on record?
**A.** inactive

**Q.** Which outcome does the source give for CCCCC(CC)COC(=O)CCCCC(=O)OCc1ccccc1 (stereo not given) here?
**A.** inactive

**Q.** For CCCCCCCCCCCCCCCS(=O)(=O)Oc1ccccc1, which AC50 is on record?
**A.** 19.5 µM (active)

**Q.** With COCC(C)OCC(C)O (stereo not given) as the compound, how does the outcome read?
**A.** inactive

**Q.** Which outcome does the source give for ClC1=C(Cl)C(Cl)(Cl)C(Cl)=C1Cl here?
**A.** inactive

**Q.** For CC#C[C@]1(O)CC[C@H]2[C@@H]3CCC4=CC(=O)CCC4=C3[C@@H](c3ccc(N(C)C)cc3)C[C@@]21C, which outcome is on record?
**A.** inactive

**Q.** For COC(=O)CCCCC(=O)OC, which outcome is on record?
**A.** inactive

**Q.** For OCCC(F)(F)C(F)(F)C(F)(F)C(F)(F)C(F)(F)C(F)(F)F, which outcome is on record?
**A.** inactive

**Q.** Which outcome does the source give for CN1CCC[C@H]1c1cccnc1 here?
**A.** inactive

**Q.** For c1ccc2cc3c(ccc4ccccc43)cc2c1, which AC50 is on record?
**A.** 53.8 µM (active)

Test system: not listed separately
Experiment: CCTE_Shafer_MEA_dev_firing_rate_mean: CCTE's Neural Network Formation Assay for Mean Firing Rate, Shafer Lab (AID 2284031; active = hit-call score of the fitted dose curve at least 0.9, where 1 is the maximum; inactive = score below 0.9;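 for AC50: curve fitted for loss of firing so AC50 reflects decreased mean firing rate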)
Outline: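 Steps: seed rat cortical cells (1.5 x 10^5/well) with laminin on PEI-coated MEA; dose day 0; record DIV 5/7/9/12, full media and compound exchange after DIV 5 and 9 recordings; compute well-mean firing rate AUC.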

**Q.** With CC(O)CO (stereo not given) as the compound, how does the outcome read?
**A.** inactive

**Q.** For OCCC(F)(F)C(F)(F)C(F)(F)C(F)(F)C(F)(F)C(F)(F)C(F)(F)C(F)(F)F, which outcome is on record?
**A.** inactive

**Q.** Which results are given for CC#C[C@]1(O)CC[C@H]2[C@@H]3CCC4=CC(=O)CCC4=C3[C@@H](c3ccc(N(C)C)cc3)C[C@@]21C?
**A.** AC50: 8.04 µM (active); outcome: inactive

**Q.** For OCCC(F)(F)C(F)(F)C(F)(F)C(F)(F)C(F)(F)C(F)(F)F, which outcome is on record?
**A.** inactive

**Q.** With c1ccc2c(c1)Cc1ccccc1-2 as the compound, how does the outcome read?
**A.** inactive

**Q.** For C=C(C)C(=O)OCCC(F)(F)C(F)(F)C(F)(F)C(F)(F)C(F)(F)C(F)(F)F, which outcome is on record?
**A.** inactive

**Q.** Which outcome does the source give for c1ccc2c(c1)ccc1ccccc12 here?
**A.** inactive

**Q.** For CN1CCC[C@H]1c1cccnc1, which outcome is on record?
**A.** inactive

**Q.** For CC1=C(/C=C/C(C)=C/C=C/C(C)=C/C(=O)O)C(C)(C)CCC1, which AC50 is on record?
**A.** 2.98 µM (active)

**Q.** Which outcome does the source give for c1ccc2cc3c(ccc4ccccc43)cc2c1 here?
**A.** inactive

Test system: not listed separately
Experiment: CCTE_Shafer_MEA_dev_per_burst_spike_percent: CCTE's Neural Network Formation Assay for Percent of Spikes in a Burst, Shafer Lab (AID 2284032; active = hit-call score of the fitted dose curve at least 0.9, where 1 is the maximum; inactive = score below 0.9;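 for AC50: fitted as a decrease in burst spike percentage below DMSO baseline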)
Outline: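 Value is trapezoidal AUC over recordings on days 5, 7, 9 and 12 of the well-mean fraction of spikes falling in single-electrode bursts; rat cortical cultures exposed continuously from plating, treatment renewed DIV 5 and 9, fitted downward against DMSO.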

**Q.** For CC(O)CO (stereo not given), which outcome is on record?
**A.** inactive

**Q.** With OCCC(F)(F)C(F)(F)C(F)(F)C(F)(F)C(F)(F)C(F)(F)C(F)(F)C(F)(F)F as the compound, how does the outcome read?
**A.** inactive

**Q.** With CC#C[C@]1(O)CC[C@H]2[C@@H]3CCC4=CC(=O)CCC4=C3[C@@H](c3ccc(N(C)C)cc3)C[C@@]21C as the compound, how does the AC50 read?
**A.** 6.81 µM (active) and 22.9 µM (active)

**Q.** For OCCC(F)(F)C(F)(F)C(F)(F)C(F)(F)C(F)(F)C(F)(F)F, which outcome is on record?
**A.** inactive

**Q.** For c1ccc2c(c1)Cc1ccccc1-2, which outcome is on record?
**A.** inactive

**Q.** Which outcome does the source give for C=C(C)C(=O)OCCC(F)(F)C(F)(F)C(F)(F)C(F)(F)C(F)(F)C(F)(F)F here?
**A.** inactive

**Q.** Which outcome does the source give for c1ccc2c(c1)ccc1ccccc12 here?
**A.** inactive

**Q.** With CN1CCC[C@H]1c1cccnc1 as the compound, how does the outcome read?
**A.** inactive

**Q.** Which AC50 does the source give for CC1=C(/C=C/C(C)=C/C=C/C(C)=C/C(=O)O)C(C)(C)CCC1 here?
**A.** 19.6 µM (active)

**Q.** For c1ccc2cc3c(ccc4ccccc43)cc2c1, which outcome is on record?
**A.** inactive

Test system: not listed separately
Experiment: CCTE_Deisenroth_AIME_384WELL_CTox_Active: Cytotoxicity Assessment (CTOX) in CCTE's 384-well Estrogen Receptor Transactivation Assay with AIME metabolic competence (metabolism positive), Deisenroth Lab (AID 2284037);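 note: chemicals first conditioned 2 h by alginate-bound induced rat liver S9 before cells; activity means signal loss indicating cell death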
Outline: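 VM7Luc4E2 breast cells received medium pre-incubated 2 h with chemical over alginate microspheres holding induced male Sprague Dawley rat liver S9; viability read 24 h later by protease-substrate fluorescence. Loss of signal, bidirectional fit, 0.002–200 uM.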

**Q.** Which AC50 does the source give for Oc1cc2ccccc2c2ccccc12 here?
**A.** 19 µM (active)

**Q.** For COc1ccc([N+](=O)[O-])cc1N, which AC50 is on record?
**A.** 100 µM (active)

**Q.** For N#C[C@@H]1CC(F)(F)CN1C(=O)CNC1CC2CCC(C1)N2c1ncccn1 (stereo not given in full), which outcome is on record?
**A.** inactive

**Q.** For O=C(O)c1ccccc1C(c1ccc(O)cc1)c1ccc(O)cc1, which outcome is on record?
**A.** inactive

**Q.** With CCCCCCCCC(=O)O as the compound, how does the outcome read?
**A.** inactive

**Q.** With Cc1ccc(S(=O)(=O)O)c(C)c1 as the compound, how does the outcome read?
**A.** inactive

**Q.** With CCCCCCCC(=O)O as the compound, how does the outcome read?
**A.** inactive

**Q.** With C[C@@H]1C[C@H]2[C@@H]3CCC4=CC(=O)C=C[C@]4(C)[C@@]3(F)[C@@H](O)C[C@]2(C)[C@@]1(O)C(=O)COP(=O)(O)O as the compound, how does the outcome read?
**A.** inactive

**Q.** With OC1CCCCC1 as the compound, how does the outcome read?
**A.** inactive

**Q.** Which AC50 does the source give for CCN(CC)CCNc1ccc(CNC=O)c2sc3ccc(OC)cc3c(=O)c12 here?
**A.** 130 µM (active)

**Q.** Which outcome does the source give for CCCCC(CC)COC(=O)CCCCC(=O)OCc1ccccc1 (stereo not given) here?
**A.** inactive

**Q.** For COCC(C)OCC(C)O (stereo not given), which outcome is on record?
**A.** inactive

**Q.** With ClC1=C(Cl)C(Cl)(Cl)C(Cl)=C1Cl as the compound, how does the outcome read?
**A.** inactive

**Q.** Which outcome does the source give for CC#C[C@]1(O)CC[C@H]2[C@@H]3CCC4=CC(=O)CCC4=C3[C@@H](c3ccc(N(C)C)cc3)C[C@@]21C here?
**A.** inactive

**Q.** For OCCC(F)(F)C(F)(F)C(F)(F)C(F)(F)C(F)(F)C(F)(F)F, which outcome is on record?
**A.** inactive

**Q.** For CC(C)(C)c1ccc(O)c(C(C)(C)C)c1, which AC50 is on record?
**A.** 171 µM (active)

**Q.** Which AC50 does the source give for CCCCCCCCCCCCN1CCCC1=O here?
**A.** 100 µM (active)

**Q.** With CN1CCC[C@H]1c1cccnc1 as the compound, how does the outcome read?
**A.** inactive

Molecular target: Estrogen receptor (Homo sapiens) (UniProt P03372)
Experiment: CCTE_Deisenroth_AIME_384WELL_LUC_Inactive: CCTE's 384-well Estrogen Receptor Transactivation Assay without AIME metabolic competence (ERTA luciferase; metabolism negative), Deisenroth Lab (AID 2284038);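 note: hits raise estrogen receptor luciferase signal so potencies reflect agonists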
Outline: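 VM7Luc4E2 ER transactivation, luciferase bioluminescence after 24 h, using medium pre-incubated 2 h with S9-free alginate microspheres. Concentrations 0.002–200 uM; gain of signal fitted relative to 17beta-estradiol.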

**Q.** With COc1ccc([N+](=O)[O-])cc1N as the compound, how does the outcome read?
**A.** inactive

**Q.** For N#C[C@@H]1CC(F)(F)CN1C(=O)CNC1CC2CCC(C1)N2c1ncccn1 (stereo not given in full), which outcome is on record?
**A.** inactive

**Q.** Which AC50 does the source give for O=C(O)c1ccccc1C(c1ccc(O)cc1)c1ccc(O)cc1 here?
**A.** 98.9 µM (active)

**Q.** Which outcome does the source give for CCCCCCCCC(=O)O here?
**A.** inactive

**Q.** Which outcome does the source give for Cc1ccc(S(=O)(=O)O)c(C)c1 here?
**A.** inactive

**Q.** Which outcome does the source give for CCCCCCCC(=O)O here?
**A.** inactive

**Q.** With OCCC(F)(F)C(F)(F)C(F)(F)C(F)(F)C(F)(F)C(F)(F)C(F)(F)C(F)(F)F as the compound, how does the outcome read?
**A.** inactive

**Q.** Which outcome does the source give for OC1CCCCC1 here?
**A.** inactive

**Q.** Which AC50 does the source give for CCN(CC)CCNc1ccc(CNC=O)c2sc3ccc(OC)cc3c(=O)c12 here?
**A.** 26.2 µM (active)

**Q.** For CCCCCCC(=O)O, which outcome is on record?
**A.** inactive

**Q.** With CCCCOCCO as the compound, how does the outcome read?
**A.** inactive

**Q.** Which outcome does the source give for CCCCC(CC)COC(=O)CCCCC(=O)OCc1ccccc1 (stereo not given) here?
**A.** inactive

**Q.** With CCCCCCCCCCCCCCCS(=O)(=O)Oc1ccccc1 as the compound, how does the AC50 read?
**A.** 9.6 µM (active)

**Q.** For COCC(C)OCC(C)O (stereo not given), which outcome is on record?
**A.** inactive

**Q.** With ClC1=C(Cl)C(Cl)(Cl)C(Cl)=C1Cl as the compound, how does the outcome read?
**A.** inactive

**Q.** For CC#C[C@]1(O)CC[C@H]2[C@@H]3CCC4=CC(=O)CCC4=C3[C@@H](c3ccc(N(C)C)cc3)C[C@@]21C, which outcome is on record?
**A.** inactive

**Q.** Which outcome does the source give for COC(=O)CCCCC(=O)OC here?
**A.** inactive

**Q.** With OCCC(F)(F)C(F)(F)C(F)(F)C(F)(F)C(F)(F)C(F)(F)F as the compound, how does the outcome read?
**A.** inactive

**Q.** For CN1CCC[C@H]1c1cccnc1, which outcome is on record?
**A.** inactive
